In PubChem BioAssay AID1159580 (chemical genetic matrix, 2015):
Several values for one entry are separate records, joined by “and”; a condition that tells them apart may be missing. Equal entries are not always repeated. Screen size: about 5,500 compounds; about 2,000 (36%) were called active. Inconclusive results (about 18%) are left out. No stated cut-off is given here; in the data, active means normalized growth mostly below about 0.91 (no sharp cut-off); inconclusive means no clear call, values can overlap the other calls; inactive means mostly above about 0.92. The list shows a part of the results.

Test: chemical genetic growth profiling, strain panel (AID 1159580);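 further: tested at 20 µM; growth read once vehicle control cultures reached saturation at 30 °C; 1 = growth at the plate median or of vehicle wells; lower values mean less growth of the strain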
Conditions: growth OD

Measured: normalized growth

CN(C)C(=O)C(CCN1CCC(O)(c2ccc(Cl)cc2)CC1)(c1ccccc1)c1ccccc1
inactive: S. cerevisiae deletion strains, locus YJR075W, strain HOC1, active compounds read low 1.01 and 0.984 | S. cerevisiae deletion strains, locus YKL009W, strain mrt4, active compounds read low 1.01 | S. cerevisiae deletion strains, locus YKL068W, active compounds read low 1 | S. cerevisiae deletion strains, locus YKL085W, strain MDH1 (second series), active compounds read low 1.01 | S. cerevisiae deletion strains, locus YKL085W, strain MDH1, active compounds read low 1.01 | S. cerevisiae deletion strains, locus YKL160W, strain elf1, active compounds read low 0.973 | S. cerevisiae deletion strains, locus YKL190W, strain CNB1, active compounds read low 0.997 | S. cerevisiae deletion strains, locus YKR001C, strain vps1, active compounds read low 1.01 | S. cerevisiae deletion strains, locus YKR026C, strain gcn3, active compounds read low 0.997 | S. cerevisiae deletion strains, locus YKR091W, strain srl3, active compounds read low 0.991 | S. cerevisiae deletion strains, locus YLL001W, strain dnm1, active compounds read low 0.971 | S. cerevisiae deletion strains, locus YLL026W, active compounds read low 0.987 | S. cerevisiae deletion strains, locus YLL041C, strain sdh2, active compounds read low 1 | S. cerevisiae deletion strains, locus YLR027C, strain aat2, active compounds read low 0.976 | S. cerevisiae deletion strains, locus YLR039C, strain RIC1, active compounds read low 1.05 | S. cerevisiae deletion strains, locus YLR058C, strain SHM2, active compounds read low 1 | S. cerevisiae deletion strains, locus YLR102C, strain apc9, active compounds read low 1.01 | S. cerevisiae deletion strains, locus YLR113W, strain HOG1, active compounds read low 0.988 | S. cerevisiae deletion strains, locus YLR221C, strain rsa3, active compounds read low 1 | S. cerevisiae deletion strains, locus YLR258W, strain gsy2, active compounds read low 0.995 | S. cerevisiae deletion strains, locus YLR262C, strain YPT6 (second series), active compounds read low 1.03 | S. cerevisiae deletion strains, locus YLR262C, strain YPT6, active compounds read low 0.991 | S. cerevisiae deletion strains, locus YLR268W, strain sec22, active compounds read low 1.04 | S. cerevisiae deletion strains, locus YLR320W, strain mms22, active compounds read low 0.932 | S. cerevisiae deletion strains, locus YLR330W, strain CHS5, active compounds read low 0.993 | S. cerevisiae deletion strains, locus YLR342W, strain FKS1 (second series), active compounds read low 0.946 | S. cerevisiae deletion strains, locus YLR342W, strain FKS1, active compounds read low 0.955 | S. cerevisiae deletion strains, locus YLR357W, strain rsc2, active compounds read low 0.994 | S. cerevisiae deletion strains, locus YLR370C, strain arc18, active compounds read low 1 | S. cerevisiae deletion strains, locus YLR371W, strain rom2, active compounds read low 1.01 | S. cerevisiae deletion strains, locus YLR384C, strain iki3, active compounds read low 0.996 | S. cerevisiae deletion strains, locus YLR418C, strain cdc73, active compounds read low 0.979 | S. cerevisiae deletion strains, locus YML016C, strain PPZ1, active compounds read low 0.998 | S. cerevisiae deletion strains, locus YML032C, strain rad52, active compounds read low 1.01 | S. cerevisiae deletion strains, locus YML120C, strain ndi1, active compounds read low 0.993 | S. cerevisiae deletion strains, locus YML124C, strain tub3, active compounds read low 1.01 | S. cerevisiae deletion strains, locus YMR058W, strain fet3, active compounds read low 0.996 | S. cerevisiae deletion strains, locus YMR078C, strain ctf18, active compounds read low 1.01 | S. cerevisiae deletion strains, locus YMR125W, strain sto1, active compounds read low 1.02 | S. cerevisiae deletion strains, locus YMR129W, active compounds read low 1 | S. cerevisiae deletion strains, locus YMR205C, strain PFK2, active compounds read low 0.969 | S. cerevisiae deletion strains, locus YMR223W, strain ubp8, active compounds read low 0.992 | S. cerevisiae deletion strains, locus YMR231W, strain pep5, active compounds read low 0.985 | S. cerevisiae deletion strains, locus YMR263W, strain SAP30, active compounds read low 1.01 and 0.992 | S. cerevisiae deletion strains, locus YMR307W, strain GAS1, active compounds read low 0.941 and 0.992 | S. cerevisiae deletion strains, locus YNL067W, strain RPL9B, active compounds read low 1.01 | S. cerevisiae deletion strains, locus YNL071W, strain lat1, active compounds read low 0.975 | S. cerevisiae deletion strains, locus YNL128W, strain TEP1, active compounds read low 1.01 | S. cerevisiae deletion strains, locus YNL153C, strain GIM3, active compounds read low 1.01 | S. cerevisiae deletion strains, locus YNL175C, strain NOP13, active compounds read low 1 | S. cerevisiae deletion strains, locus YNL183C, strain NPR1, active compounds read low 0.939 | S. cerevisiae deletion strains, locus YNL197C, strain WHI3, active compounds read low 0.987 | S. cerevisiae deletion strains, locus YNL209W, strain ssb2, active compounds read low 1.01 | S. cerevisiae deletion strains, locus YNL224C, strain SQS1, active compounds read low 1.04 | S. cerevisiae deletion strains, locus YNL233W, strain BNI4, active compounds read low 1 | S. cerevisiae deletion strains, locus YNL248C, strain rpa49, active compounds read low 0.988 | S. cerevisiae deletion strains, locus YNL250W, strain rad50, active compounds read low 1.02 | S. cerevisiae deletion strains, locus YNL271C, strain bni1, active compounds read low 1.02 | S. cerevisiae deletion strains, locus YNL298W, strain CLA4, active compounds read low 1 | S. cerevisiae deletion strains, locus YNL307C, strain MCK1, active compounds read low 0.994 | S. cerevisiae deletion strains, locus YNL322C, strain KRE1 (second series), active compounds read low 0.993 | S. cerevisiae deletion strains, locus YNL322C, strain KRE1, active compounds read low 1.01 | S. cerevisiae deletion strains, locus YNR049C, strain mso1, active compounds read low 1 | S. cerevisiae deletion strains, locus YNR052C, strain pop2, active compounds read low 1 | S. cerevisiae deletion strains, locus YOL006C, strain TOP1, active compounds read low 1.01 | S. cerevisiae deletion strains, locus YOL012C, strain htz1 1.2 | S. cerevisiae deletion strains, locus YOL147C, strain pex11, active compounds read low 1.01 | S. cerevisiae deletion strains, locus YOR001W, strain rrp6, active compounds read low 0.982 | S. cerevisiae deletion strains, locus YOR061W, strain CKA2, active compounds read low 0.995 | S. cerevisiae deletion strains, locus YOR069W, strain VPS5, active compounds read low 1 | S. cerevisiae deletion strains, locus YOR070C, strain gyp1, active compounds read low 0.996 | S. cerevisiae deletion strains, locus YOR080W, strain dia2, active compounds read low 0.981 | S. cerevisiae deletion strains, locus YOR083W, strain WHI5 (second series), active compounds read low 1.07 | S. cerevisiae deletion strains, locus YOR083W, strain WHI5, active compounds read low 0.954 | S. cerevisiae deletion strains, locus YOR106W, strain vam3, active compounds read low 1 | S. cerevisiae deletion strains, locus YOR136W, strain idh2, active compounds read low 1 | S. cerevisiae deletion strains, locus YOR144C, strain elg1, active compounds read low 1.01 | S. cerevisiae deletion strains, locus YOR184W, strain ser1, active compounds read low 1.02 | S. cerevisiae deletion strains, locus YOR231W, strain MKK1, active compounds read low 0.997 | S. cerevisiae deletion strains, locus YOR265W, strain rbl2, active compounds read low 1 | S. cerevisiae deletion strains, locus YOR270C, strain vph1, active compounds read low 0.996 | S. cerevisiae deletion strains, locus YOR290C, strain snf2, active compounds read low 0.973 | S. cerevisiae deletion strains, locus YOR316C, strain cot1, active compounds read low 1.01 | S. cerevisiae deletion strains, locus YPL051W, strain arl3, active compounds read low 0.99 | S. cerevisiae deletion strains, locus YPL055C, strain LGE1, active compounds read low 0.999 | S. cerevisiae deletion strains, locus YPL078C, strain atp4, active compounds read low 0.971 | S. cerevisiae deletion strains, locus YPL106C, strain sse1, active compounds read low 0.952 | S. cerevisiae deletion strains, locus YPL240C, strain hsp82, active compounds read low 0.992 | S. cerevisiae deletion strains, locus YPL241C, strain CIN2, active compounds read low 0.992 and 1 | S. cerevisiae deletion strains, locus YPL256C, strain CLN2, active compounds read low 0.973 | S. cerevisiae deletion strains, locus YPR119W, strain clb2, active compounds read low 1.01 | S. cerevisiae deletion strains, locus YPR141C, strain kar3, active compounds read low 1.02 | S. cerevisiae deletion strains, locus YPR163C, strain tif3, active compounds read low 1.03 | S. cerevisiae deletion strains, locus YPR167C, strain met16, active compounds read low 1.01 | S. cerevisiae deletion strains, strain wtn01, active compounds read low 1.02 | S. cerevisiae strains, strain wild type, active compounds read low 0.993
